Assay [1] in a line: Cell Viability - LYMP2-021 (AID 974).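 Also: compound exposure lasts 24 hours at 37 °C; % is scaled to controls: 0 for no effect and ±100 for the full control effect; nearly all actives have a fitted effect of over 55% in size.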 The gist of the method: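 In qHTS format, compounds are tested against 2500 lymphoblastoid cells per well for 24 h; viable cell number is inferred from ATP-driven luciferase light, and Hill-equation fitting yields AC50 values.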
The nature of assay [2]: Cell Viability - LYMP2-023 (AID 975).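 Also: cellular ATP measured by luciferase luminescence as viability proxy; series mostly up to about 92 µM; plate controls were DMSO only for no effect and 92 µM tetraoctylammonium bromide control for full effect; nearly all actives have a fitted effect of over 55% in size.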 Put shortly: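 In this qHTS, ATP-based luciferase luminescence (CellTiter-Glo) is quantified in human lymphoblastoid cells after 24 hr compound treatment at 37 C; tetraoctylammonium bromide serves as positive control. Concentration-response curves are Hill-fitted to give AC50.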
The nature of assay [3]: Cell Viability - LYMP2-025 (AID 976).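 Also: series mostly up to about 92 µM; plate controls were DMSO only for no effect and tetraoctylammonium bromide control for full effect.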 The gist of the method:
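Luminescent ATP readout after 24 hr treatment of a human lymphoblastoid line (LYMP2-025, 2500 cells/well, 37 C). Reagent developed 30 min at room temperature; AC50 fitted with the Hill equation.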

The nature of assay [4]: Cell Viability - LYMP2-002 (AID 977).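 Also: series mostly up to about 92 µM; compound exposure lasted 24 h at 37 °C; plate controls were DMSO only for no effect and 92 µM tetraoctylammonium bromide for full effect.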 Put shortly: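 In this qHTS viability screen, 2500 human lymphoblastoid cells per well receive compound for 24 hr at 37 C, and luciferase-based ATP luminescence gives the viability signal. Tetraoctylammonium bromide serves as positive control.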
The nature of assay [5]: Cell Viability - LYMP2-006 (AID 978). Also: series mostly up to about 92 µM; % is scaled to controls: 0 for no effect and ±100 for the full control effect; nearly all actives have a fitted effect of over 60% in size. Put shortly: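 Human lymphoblastoid cells, 2500 per well, were preincubated 5 hr at 37 C, then exposed to compounds for 24 hr at 37 C in complete medium. Viability was read as intracellular ATP by CellTiter-Glo luminescence; AC50 from Hill-equation fits of qHTS concentration-response data.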
Assay [6] in a line: Cell Viability - LYMP2-007 (AID 979).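 Also: cells exposed to compound for 24 h before reading; 0% = DMSO only and the negative end = 92 µM tetraoctylammonium bromide; nearly all actives have a fitted effect of over 60% in size.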 Put shortly:
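Measured via luciferase-based ATP quantitation: lymphoblastoid cells, 24 hr compound exposure at 37 C, AC50 from Hill fits.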

A short description of assay [7]: Cell Viability - LYMP2-008 (AID 980). Also: % is scaled to controls: 0 for no effect and ±100 for the full control effect; nearly all actives have a fitted effect of over 60% in size. Put shortly: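 Measured: ATP-dependent luminescence, proportional to viable cell number, in human lymphoblastoid cells treated 24 hr with compound in complete culture medium. Values are AC50s from Hill-equation modelling of qHTS titrations.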
A short description of assay [8]: Cell Viability - LYMP2-010 (AID 981). Also: % is scaled to controls: 0 for no effect and ±100 for the full control effect; nearly all actives have a fitted effect of over 55% in size. The gist of the method:
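This 24 hr viability screen uses LYMP2-010 lymphoblastoid cells, quantifies ATP via luciferase luminescence, and derives AC50 from Hill fits of qHTS concentration-response data.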

Assay [9] is described as follows: Cell Viability - LYMP2-012 (AID 982).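 Also: cellular ATP by luciferase luminescence where a drop means cytotoxicity; cells exposed to compound for one day before reading; 0% = DMSO only and full loss = 92 µM tetraoctylammonium bromide; nearly all actives have a fitted effect of over 55% in size.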
A short description of assay [10]: Cell Viability - LYMP2-014 (AID 983).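 Also: series mostly up to about 92 µM; plate controls were DMSO only for no effect and 92 µM tetraoctylammonium bromide for full effect; nearly all actives have a fitted effect of over 50% in size.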 The gist of the method: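 Quantitative HTS in lymphoblastoid cells: 24 hr compound exposure, then CellTiter-Glo ATP luminescence. Positive control was tetraoctylammonium bromide, 6.4pM to 92 uM.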
Assay [11] is described as follows: Cell Viability - LYMP2-016 (AID 984). The gist of the method:
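Human lymphoblastoid cells (LYMP2-016), 2500/well in complete medium, preincubated 5 hr at 37 C, then compound-treated 24 hr at 37 C. Intracellular ATP read by CellTiter-Glo luminescence after 30 min at room temperature; AC50 from Hill-equation concentration-response fits.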

Assay [12] in a line: Cell Viability - LYMP2-018 (AID 985).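 Also: plate controls were DMSO only for no effect and tetraoctylammonium bromide at 92 µM for full effect; nearly all actives have a fitted effect of over 50% in size.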 The gist of the method: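 In this qHTS viability assay, cells are treated for 24 hr and cellular ATP is quantified by luciferase-based luminescence, with tetraoctylammonium bromide as positive control.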
Assay [13] is described as follows: Cell Viability - LYMP2-020 (AID 986). Put shortly:
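Cells at 2500 per well receive a 24 hr compound exposure at 37 C. Viability is measured as ATP-dependent luciferase luminescence, with AC50 modeled from qHTS concentration-response curves.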

Assay [14] in a line: Cell Viability - LYMP2-022 (AID 987). The gist of the method:
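In this qHTS cytotoxicity screen, compound titrations were incubated 24 hr at 37 C with human lymphoblastoid cells in complete medium. Luciferase-based ATP luminescence provided the viability signal.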

A short description of assay [15]: Cell Viability - LYMP2-024 (AID 988).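 Also: plate controls were DMSO only for no effect and 92 µM tetraoctylammonium bromide for full effect; nearly all actives have a fitted effect of over 60% in size.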 The gist of the method: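 Cells at 2500 per well received compound for 24 hr after a 5 hr settling period. Viability was scored by CellTiter-Glo luminescence, with AC50 from Hill fits.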
Assay [16] can be described thus: Cell Viability - LYMP2-026 (AID 989). Also: % is scaled to controls: 0 for no effect and ±100 for the full control effect; nearly all actives have a fitted effect of over 50% in size. Put shortly:
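Acute toxicity screen in complete culture medium, with 24 hr compound exposure at 37 C. Viability read as cellular ATP via luciferase reaction, with tetraoctylammonium bromide (6.4pM to 92 uM) as positive control.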

Assay [17] is described as follows: Cell Viability - LYMP1-002 - Assay at 24 hr (AID 993). Also: % is scaled to controls: 0 for no effect and ±100 for the full control effect. Put shortly:
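Viability was judged from intracellular ATP using a luciferase read-out, following a 24-hour compound incubation at 37 C of lymphoblastoid cells seeded at 2500 per well. Concentration-response data were fitted to the Hill equation for AC50.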

Assay [18] in a line: qHTS Assay for Identification of Small Molecule Inducers of Hypoxia Response (AID 2120; active = well fitted curve in the direction sought with a large enough effect in the signal ratio, with a control signal flat, not every such curve was filed as active; the % refers to the signal ratio; also: 0% is about no effect). The gist of the method:
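HRE-bla ME-180, 2500 cells/well, 0.5% dialyzed FBS medium; cpd titration, 17 h 37 degrees C; CCF4 2.5 h RT; Ex 405, Em 460/530 ratio -> %Activity, AC50.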
On the technique in general: qHTS replaces the single test concentration by a dilution series.

Assay [19] has as its target Bile acid receptor (Homo sapiens) (UniProt Q96RI1). Description: qHTS assay for small molecule antagonists of farnesoid X receptor signaling (AID 588526; calls by dose curve; also: % is scaled to controls: 0 for no effect and ±100 for the full control effect). Put shortly: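 Concentration-response titrations were fitted to the Hill equation for half-maximal inhibition and maximal response, with data normalised to 50 uM chenodeoxycholic acid and DMSO control wells. Cells: FXR-UAS-bla HEK293T, dialyzed FBS.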

For assay [20], the target named is Glucocorticoid receptor (Homo sapiens) (UniProt P04150). In words: qHTS assay for small molecule agonists of glucocorticoid receptor signaling (AID 588532; active = well fitted curve in the direction sought with a large enough effect in the signal ratio, with a control signal flat; the % refers to the signal ratio;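 also: 100% = dexamethasone at 0.1 µM and 0% = DMSO only wells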). The settings on record: HeLa MMTV-bla, beta-lactamase ratio, agonist, 18 h; stronger effect = higher value; percent of dexamethasone control, DMSO zero. Put shortly:
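Titration series, up to 92 uM, applied to GRE-bla HeLa cells for 18 h at 37 C. Detection by CCF4 FRET substrate after 2 h at RT.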

The target is the same in assay [21]. Description: qHTS assay for small molecule antagonists of glucocorticoid receptor signaling (AID 588533; active = well fitted inhibition curve with a large enough effect in the signal ratio, with a control signal flat, not every such curve was filed as active; the % refers to the signal ratio;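 also: cells stimulated with 2 nM dexamethasone as agonist; % is scaled to controls: 0 for no effect and ±100 for the full control effect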). The gist of the method:
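Antagonist-mode qHTS: compound titrations added to GRE-bla HeLa cells, then dexamethasone 2 nM final; 18 h, 37 C. CCF4 FRET fluorescence normalized to dexamethasone and DMSO; IC50 from Hill fit.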

Assay [22] can be described thus: qHTS assay for small molecule antagonists of peroxisome proliferator-activated receptor delta signaling (AID 588535; active = well fitted inhibition curve with a large enough effect in the signal ratio, with a control signal flat, not every such curve was filed as active; the % refers to the signal ratio;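 as to max response: cells co-treated with a PPAR-delta agonist as stimulator during compound exposure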). The settings on record: HEK293T PPARd-UAS-bla, beta-lactamase FRET ratio, 18 h; 460 nm channel. Put shortly: (§1)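 Compounds tested in titration on PPAR-delta-UAS-bla HEK293T cells grown in charcoal/dextran-stripped serum (2%); beta-lactamase activity read via CCF4 emission at 460 and 530 nm.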

Assay [23] deals with Peroxisome proliferator-activated receptor delta (Homo sapiens) (UniProt Q03181). Described as above. The gist of the method: as §1
Chain of Peroxisome proliferator-activated receptor delta (Homo sapiens) (Q03181 whole entry, looked up): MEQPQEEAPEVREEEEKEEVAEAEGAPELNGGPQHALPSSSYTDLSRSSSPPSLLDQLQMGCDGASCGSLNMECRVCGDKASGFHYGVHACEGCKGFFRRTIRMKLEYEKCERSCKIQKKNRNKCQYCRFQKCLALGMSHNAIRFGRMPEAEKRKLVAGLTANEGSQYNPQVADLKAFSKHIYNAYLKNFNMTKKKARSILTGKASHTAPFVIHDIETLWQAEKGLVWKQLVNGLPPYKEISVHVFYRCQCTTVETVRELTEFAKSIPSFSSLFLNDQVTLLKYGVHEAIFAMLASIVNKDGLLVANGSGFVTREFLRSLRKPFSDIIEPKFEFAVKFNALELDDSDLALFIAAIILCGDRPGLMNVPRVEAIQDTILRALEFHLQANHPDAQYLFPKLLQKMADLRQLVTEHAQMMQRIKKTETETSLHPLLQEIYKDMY

Inconclusive results are not listed. Calls of active or inactive are those of the source. Unless noted, calls follow the shape of the dose curve; as a rule, active = well fitted cell-killing curve with a large enough effect; inconclusive = small, poorly fitted or top-dose-only effect; inactive = flat fitted curve, though single readings scatter.

Chain of Glucocorticoid receptor (Homo sapiens) (P04150 whole entry, looked up): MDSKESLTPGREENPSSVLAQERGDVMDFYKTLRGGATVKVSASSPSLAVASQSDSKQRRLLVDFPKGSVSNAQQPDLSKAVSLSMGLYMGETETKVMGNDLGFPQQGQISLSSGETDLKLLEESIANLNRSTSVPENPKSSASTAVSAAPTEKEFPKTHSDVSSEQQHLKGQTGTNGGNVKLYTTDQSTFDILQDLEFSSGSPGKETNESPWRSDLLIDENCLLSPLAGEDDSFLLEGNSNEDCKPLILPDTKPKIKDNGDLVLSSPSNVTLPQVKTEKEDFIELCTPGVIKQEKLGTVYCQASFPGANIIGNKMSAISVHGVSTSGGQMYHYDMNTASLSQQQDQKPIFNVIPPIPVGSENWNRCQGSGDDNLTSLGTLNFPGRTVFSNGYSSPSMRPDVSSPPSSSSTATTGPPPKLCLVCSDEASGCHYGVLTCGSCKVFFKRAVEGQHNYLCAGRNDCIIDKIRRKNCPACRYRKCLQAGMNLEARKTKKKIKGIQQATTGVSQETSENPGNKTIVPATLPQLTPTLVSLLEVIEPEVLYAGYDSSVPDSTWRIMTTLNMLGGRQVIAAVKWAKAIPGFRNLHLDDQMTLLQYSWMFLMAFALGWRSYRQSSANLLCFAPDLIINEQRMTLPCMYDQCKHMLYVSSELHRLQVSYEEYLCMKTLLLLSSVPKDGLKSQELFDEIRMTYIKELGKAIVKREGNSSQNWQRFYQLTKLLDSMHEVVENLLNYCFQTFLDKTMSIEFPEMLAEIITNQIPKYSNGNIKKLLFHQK
Chain of Bile acid receptor (Homo sapiens) (Q96RI1 whole entry, looked up): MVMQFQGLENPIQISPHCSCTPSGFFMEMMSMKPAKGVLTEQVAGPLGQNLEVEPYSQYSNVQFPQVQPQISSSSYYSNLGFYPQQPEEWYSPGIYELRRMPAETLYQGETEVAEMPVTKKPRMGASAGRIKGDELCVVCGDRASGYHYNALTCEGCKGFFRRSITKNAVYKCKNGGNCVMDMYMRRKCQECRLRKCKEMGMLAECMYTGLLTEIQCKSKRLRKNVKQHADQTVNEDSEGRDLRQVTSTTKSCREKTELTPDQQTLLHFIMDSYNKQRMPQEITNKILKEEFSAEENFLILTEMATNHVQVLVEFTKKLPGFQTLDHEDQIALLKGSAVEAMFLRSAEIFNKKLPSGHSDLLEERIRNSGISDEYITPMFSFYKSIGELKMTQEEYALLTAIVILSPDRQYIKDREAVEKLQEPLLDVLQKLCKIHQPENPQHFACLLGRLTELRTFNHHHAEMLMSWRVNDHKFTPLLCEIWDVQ

Turning to `O=C(/C=C/c1ccc(O)c(O)c1)O[C@@H](C(=O)O)[C@@H](OC(=O)/C=C/c1ccc(O)c(O)c1)C(=O)O`, the Potency entry in assay [1], in assay [2], in assay [3], in [4], in assay [5] and in assay [6] was “inactive” each time. The Potency result in [7], in assay [8], in [9], in assay [10], in [11] and in assay [12] was “inactive” throughout. Further, the Potency entry in [13], in [14], in assay [15], in [16], in assay [17] and in [21] was “inactive” each time. Moreover, in [23], the Potency entry was “inactive”. For the same molecule, the result in assay [18] and in assay [19] was inactive. The activation in [20] was 1.43% (inactive). Also, the max response in [22] came out at 24.1%.

For the origin of these results see PubChem BioAssay (NCATS).
